# Data published in PubChem BioAssay (NCATS).
# Inconclusive results are not listed. The source made the active and inactive calls. Calls come from the whole dose curve; as a rule, active = well fitted inhibition curve with a large enough effect; inconclusive = small, poorly fitted or top-dose-only effect; inactive = flat fitted curve, though single readings scatter. *1 amine or outer side, *2 acyl side, *3 side chain or, on linkers, in order; H or OH if unused. Where a SMILES comes first, the peptide text is derived from it. [ ]: non-standard residue; d: D form. X13 = O=C(C(CC(O)CO)O[*:1])[*:2]; NMeV = CN[CH](C(=O)O)C(C)C; NMeA = CN[CH](C)C(=O)O; βAla = NCCC(=O)O
# Tested on: HEK293
# Test: Cytotoxic Profiling of Annotated Libraries Using Quantitative High-Throughput Screening (AID 1296008); note: nearly all actives have a fitted effect of over 60% in size
# Settings: Five cell lines viability, CellTiter-Glo ATP luminescence, 48-72 h; max response: active compounds read low
# Summary of the method: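 Cells exposed to compounds for 48 or 72 hr at 37 degrees Celsius. Viability read as ATP-coupled luminescence with CellTiter-Glo after 10 min at room temperature.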
# % is set by controls: 0 for no effect and ±100 for the full control effect.
row,Compound,max response
1,CC1CC2(O)OC(=O)C3=C2C(CCC3)[C@@]12C[C@@H](c1ccoc1)OC2=O (some centres not stated),-0.207% (inactive)
2,Cc1nc2ccccc2c(-c2ccc3c4c(ccnc24)CCO3)c1[C@H](OC(C)(C)C)C(=O)O,4.74% (inactive)
3,NC[C@H]1CCC[C@@H](CNC(=O)[C@@H](Cc2c[nH]c3ccccc23)NC(=O)N2CCC3(C=Cc4ccccc43)CC2)C1,-6.44% (inactive)
4,CCC(C)/C=C(C)/C=C/C1=CC2=C(Cl)C(=O)C(C)(OC(C)=O)C(=O)C2=CN1C(CCC(=O)O)C(=O)O (configuration not stated),-1.69% (inactive)
5,CC(C)C1NC(=O)C2CCCN2C1=O (configuration not stated),0.78% (inactive)
6,C=CC1(C)CC2CCC3C(C)(C(=O)O)CCCC3(C)C2=CC1=O (configuration not stated),-0.432% (inactive)
7,CC(C)C1(O)C=C2C(=O)CC3C(C)(C(=O)O)CCCC3(C)C2CC1 (configuration not stated),0.541% (inactive)
8,COc1cccc(C)c1C(=O)O[C@@H]1C[C@H](O[C@H]2[C@H](O)C[C@H](O[C@@H]3CCC[C@H]4[C@H]3C=C[C@@H]3CCCC/C=C/[C@H]5C=C(C(=O)O)[C@@H](C)C[C@@]56OC(=O)C(=C6O)OC(=O)[C@@]34C)O[C@@H]2C)O[C@H](C)[C@H]1O,-11.9% (inactive)
9,C=C(C(=O)OC)[C@]12O[C@@](C)(CC[C@@]3(O)/C(=C\C)C(=O)O[C@]3(C)C[C@@H]1OC(=O)C(CO)CN1CCCC1C(=O)O)CC2=O (some centres not stated),-8.55% (inactive)
10,COC(=O)C1=CO[C@@H](O[C@@H]2O[C@H](CO)[C@@H](O)[C@H](O)[C@H]2O)[C@@H]2[C@@H](CO)[C@@H](O)C(O)[C@H]12 (some centres not stated),-5.81% (inactive)
11,O=C(O)c1cc(O[C@@H]2O[C@H](CO)[C@@H](O)[C@H](O)[C@H]2O)ccc1O,-8.21% (inactive)
12,C=C(CC/C=C(\C)C(=O)O)C1(O)CC=C(C)CC1 (configuration not stated),4.47% (inactive)
13,CC(C)=CCc1cc(O[C@@H]2O[C@H](CO[C@@H]3OC[C@](O)(CO)[C@H]3O)[C@@H](O)[C@H](O)[C@H]2O)ccc1O,1.91% (inactive)
14,C=C1CCC2C(C)(C)CCC[C@]2(C)[C@H]1CC/C(C)=C/C(=O)O (some centres not stated),-1.43% (inactive)
15,CCC(C)C1NC(=O)C2CCCN2C(=O)C(CC(O)CO)OC(=O)CCNC(=O)C(C)N(C)C(=O)C(C(C)C)N(C)C1=O (configuration not stated) (cyclo([X13]PI[NMeV][NMeA][βAla]); configuration not given here),2.6% (inactive)
16,Cc1cc(-c2nncc3c(C(C)(C)C)c(OCc4ncnn4C)nn23)no1,-4.36% (inactive)
17,C[C@@H]1O[C@@H](O[C@@H]2\C=C/C=C\C=C/C=C\C[C@H](C)OC(=O)/C=C\[C@H]3O[C@@H]3C[C@H](O)C[C@]3(O)C[C@@H](O)[C@@H](C(=O)O)[C@H](C2)O3)[C@H](O)[C@H](N)[C@@H]1O,3.56% (inactive)
18,CC(=O)c1ccc(O[C@@H]2OC[C@@H](O)[C@H](O)[C@H]2O[C@]2(CO)O[C@H](CO)[C@@H](O)[C@@H]2O)c(O)c1,2.18% (inactive)
19,C=C1CC[C@@H]2[C@@](C)(CO[C@@H]3O[C@H](CO)[C@@H](O)[C@H](O)[C@H]3O)[C@H](O)CC[C@@]2(C)[C@@H]1CC/C(C)=C/CO[C@@H]1O[C@H](CO)[C@@H](O)[C@H](O)[C@H]1O,-9.45% (inactive)
20,OC[C@@]1(O)CO[C@@H](OC[C@H]2O[C@@H](Oc3ccccc3)[C@H](O)[C@@H](O)[C@@H]2O)[C@@H]1O,-6.8% (inactive)
21,NC1(c2ccc(NC(=O)c3ccnc(-c4cc(C(=O)O)ccn4)c3)cc2)CC1,-8.28% (inactive)
22,OC[C@@]1(O)CO[C@@H](OC[C@H]2O[C@@H](OCc3ccccc3)[C@H](O)[C@@H](O)[C@@H]2O)[C@@H]1O,2.46% (inactive)
23,CC1(C)CC2C(O)C3=C(CC(C)(O)C2C1)C(=O)OC3 (configuration not stated),-1.51% (inactive)
24,COc1c2c(c(C)c3c1C(=O)OC3)OC1(C)CC(O)C34OC(O)(CCC3(C)C1C2)OC4(C)C (configuration not stated),-9.5% (inactive)
25,COc1cc(C2OCC3(O)C(c4ccc(O[C@@H]5O[C@H](CO)[C@@H](O)[C@H](O)[C@H]5O)c(OC)c4)OCC23O)ccc1O (some centres not stated),-0.768% (inactive)
26,CC1=CC2=C(C)C(=O)[C@](C)(O)[C@H](O)C2=CO1,3.6% (inactive)
27,C[C@]12CCC[C@](C)(C(=O)O)C1[C@@H](O)[C@@H](O)C13CC(CCC12)C(CO)(O[C@@H]1O[C@H](CO)[C@@H](O)[C@H](O)[C@H]1O)C3 (some centres not stated),-8.27% (inactive)
